Measurements: PubChem BioAssay (NCATS)
Inconclusive results are not listed. The source made the active and inactive calls. Calls come from the whole dose curve; as a rule, active = well fitted curve in the direction sought with a large enough effect; inconclusive = small, poorly fitted or top-dose-only effect, or another doubt; inactive = no such curve, though single readings can be large; an effect the other way counts as inactive or inconclusive.

Columns and labels:
[1] = target: Cellular tumor antigen p53 (Homo sapiens) (UniProt P04637); test: Primary qHTS for small molecule compounds that upregulate eGFP-tagged delta133p53alpha (in N-terminal) cells. (AID 2060322); conditions: NCI-H358 eGFP-delta133p53alpha fluorescence, 24 h; activation: hits give high values;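 note: cells pre-induced with doxycycline then dosed without doxycycline; 0% = DMSO vehicle and 100% = reference activator; nearly all actives have a fitted effect of over 75% in size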
Sequence of Cellular tumor antigen p53 (Homo sapiens) (P04637 whole entry, looked up): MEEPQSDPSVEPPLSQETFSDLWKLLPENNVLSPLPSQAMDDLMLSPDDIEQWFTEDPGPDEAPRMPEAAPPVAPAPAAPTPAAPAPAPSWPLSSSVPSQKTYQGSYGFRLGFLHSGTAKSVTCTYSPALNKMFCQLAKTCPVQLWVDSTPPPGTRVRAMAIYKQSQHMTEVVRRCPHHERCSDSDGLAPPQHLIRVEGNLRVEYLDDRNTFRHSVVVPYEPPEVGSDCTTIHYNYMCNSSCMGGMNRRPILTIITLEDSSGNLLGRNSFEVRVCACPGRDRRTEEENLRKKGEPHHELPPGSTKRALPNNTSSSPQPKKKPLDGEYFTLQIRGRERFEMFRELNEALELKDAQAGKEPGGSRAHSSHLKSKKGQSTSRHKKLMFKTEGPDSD
Method in brief: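 NCI-H358 cells pre-induced 24 h with 10 ng/ml doxycycline for eGFP-delta133p53alpha, plated dox-free and exposed 24 h at 37C to titrated compounds. Fixed, Hoechst-stained; gated GFP peak intensity by laser scanning cytometry, normalized to DMSO (0%) and 57.5 uM 5-azacytidine (100%).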

[2] = target: Aldehyde dehydrogenase, mitochondrial (Homo sapiens) (UniProt P05091); test: qHTS for Inhibitors of the Aldehyde Dehydrogenase Family (ALDH2) Primary screen (AID 2061308); conditions: ALDH2 enzyme inhibition qHTS, 1536-well; series mostly up to 56 µM;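 note: plate controls were vehicle for no effect and reference inhibitor for full effect; nearly all actives have a fitted effect of over 55% in size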
[3] = target: Retinaldehyde dehydrogenase 3 (Homo sapiens) (UniProt P47895); test: qHTS for Inhibitors of the Aldehyde Dehydrogenase Family (ALDH1A3) Primary screen (AID 2061315); conditions: ALDH inhibition qHTS; series mostly up to 56 µM;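 note: plate controls were DMSO vehicle for no effect and reference inhibitor for full effect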

CN(C)CC1CCOC1(c1ccccc1)c1ccccc1 (configuration not stated)
inactive: activation [1] -7% | Potency [2] | Potency [3]

CC(=O)O[C@H]1CC(C)(C)CC2[C@]13CO[C@@]21CCC2[C@@]4(C)CC[C@H](O[C@@H]5OC[C@H](O[C@@H]6O[C@H](CO)[C@@H](O)[C@H](O)[C@H]6O[C@@H]6OC[C@@H](O)[C@H](O)[C@H]6O)[C@H](O)[C@H]5O[C@@H]5O[C@H](CO)[C@@H](O)[C@H](O)[C@H]5O)[C@@](C)(CO)C4CC[C@@]2(C)[C@]1(C)C[C@H]3O (some centres not stated)
inactive: activation [1] -17.9% | Potency [2] | Potency [3]

C[C@@H]1O[C@@H](O[C@H]2[C@H](O)[C@@H](O[C@@H]3O[C@H](CO)[C@@H](O)[C@H](O[C@@H]4O[C@H](CO)[C@@H](O)[C@H](O)[C@H]4O)[C@H]3O)[C@H](O[C@H]3CC[C@@]4(C)C(=CC[C@@H]5C4CC[C@@]4(C)C5C[C@@H]5OC6(CC[C@@](C)(CO[C@@H]7O[C@H](CO)[C@@H](O)[C@H](O)[C@H]7O)O6)[C@@H](C)[C@@H]54)C3)O[C@@H]2CO)[C@H](O)[C@H](O)[C@H]1OC1OC(CO)C(O)C(O)C1O (some centres not stated)
inactive: activation [1] 13% | activity change, negative = inhibition [2] -9.01% [at 11.2 µM] | activity change, negative = inhibition [3] -22.4% [at 11.2 µM]

CC(=O)OC1CC2C(C)(C)C(=O)C=CC2(C)C2CC(=O)C3=C(CCC3C3=CC(O)OC3=O)C12C (configuration not stated)
inactive: activation [1] -12.2% | Potency [2] | Potency [3]

C[C@@H]1CCO[C@H]2Cn3cc(C(=O)NCc4ccc(F)cc4F)c(=O)c(O)c3C(=O)N12
inactive: activation [1] 32.3% | Potency [2] | Potency [3]

O=C1OCC(c2ccccc2)=C1Cc1ccccc1
inactive: activation [1] -8.4% | Potency [2] | Potency [3]

O=C(O)c1cccc(-c2ccc(-c3cn(C(=O)N4CCCCC4Cc4ccccc4)nn3)cc2)c1 (configuration not stated)
inactive: activation [1] -9.67% | Potency [2] | Potency [3]

COc1cc(O)cc(C)c1C(=O)OC1C(CO)OC(OC2C(O)C(O)C(O)C(O)C2O)C(O)C1O (configuration not stated)
inactive: activation [1] -29% | Potency [2] | Potency [3]

CCC(C)(O)C(O)C(=O)OCc1ccc(O[C@@H]2O[C@H](CO)[C@@H](O)[C@H](O)[C@H]2O)cc1 (some centres not stated)
inactive: activation [1] -6.87% | Potency [2] | Potency [3]

CC1(C)CC[C@]2(C(=O)O[C@@H]3O[C@H](CO)[C@@H](O)[C@H](O)[C@H]3O)CC[C@]3(C)C(=CCC4[C@@]5(C)C[C@@H](O)[C@H](O)[C@@](C)(CO)C5[C@H](O)C[C@]43C)C2C1 (some centres not stated)
inactive: activation [1] 3.82% | Potency [2] | Potency [3]

CC1OC(OCC2OC(OC3CCC4(C)C(CCC5(C)C4CC=C4C6CC(C)(C)CCC6(C(=O)OC6OC(CO)C(O)C(O)C6O)CCC45C)C3(C)CO)C(O)C(O)C2O)C(O)C(O)C1O (configuration not stated)
inactive: activation [1] -9.92% | Potency [2] | Potency [3]

CC(C)=CCC/C(C)=C/CO[C@@H]1O[C@H](CO[C@@H]2O[C@@H](CO)[C@H](O)[C@H]2O)[C@@H](O)[C@H](O)[C@H]1O
inactive: activation [1] -29.5% | Potency [2] | Potency [3]

CC(C)=CCC/C(C)=C/CC/C(C)=C/COC1OC(COC2OCC(OC3OCC(O)C(O)C3O)C(O)C2O)C(O)C(OC2OC(C)C(OC3OC(C)C(OC4OCC(OC5OC(C)C(O)C(O)C5O)C(O)C4O)C(O)C3O)C(O)C2O)C1O (configuration not stated)
inactive: activation [1] 4.58% | activity change, negative = inhibition [2] 7.18% [at 11.2 µM] | activity change, negative = inhibition [3] -4.87% [at 11.2 µM]

CSCC1OC(n2cnc3c(=O)[nH]cnc32)C(O)C1O (configuration not stated)
inactive: activation [1] -8.4% | Potency [2] | Potency [3]

CC(=O)C1=CCC2C3CCC4CC(O[C@@H]5O[C@H](CO)[C@@H](O[C@@H]6O[C@@H](C)[C@H](O)[C@@H](O)[C@H]6O)[C@H](O)[C@H]5O[C@@H]5O[C@H](CO)[C@@H](O)[C@H](O)[C@H]5O)CCC4(C)C3CCC12C (some centres not stated)
inactive: activation [1] -10.7% | Potency [2] | Potency [3]

O=C(NCCN1CCCC1)c1cc(-c2ccc(CN3CCOCC3)cc2)nc2ccc(F)cc12
inactive: activation [1] 3.67% | Potency [2] | Potency [3]

COC(=O)/C=C/C=C/C(=O)OC1C=C2COC(=O)C2(O)C2(C)CCCC(C)(C)C12 (configuration not stated)
inactive: activation [1] -4.58% | Potency [2] | Potency [3]

Cc1cn2c(N)c(Cl)cc(C(=O)NCC3CCN(CC(C)C)CC3)c2n1
inactive: activation [1] -0.893% | Potency [2] | Potency [3]

CC1(C)CC2C(O)C3=C(CC(C)(O)C2C1)C(=O)OC3 (configuration not stated)
inactive: activation [1] -6.87% | Potency [2] | Potency [3]
